The values below come from PubChem BioAssay (NCATS).

Records with an inconclusive call do not appear. Where a call stands in place of a potency, no number is given. Activity calls are given as the source filed them. The call rests on the fitted dose curve; in most records, active means well fitted cell-killing curve with a large enough effect; inconclusive means small, poorly fitted or top-dose-only effect, or effect the other way; inactive means no such curve, though single readings can be large or run the other way.
Potency means the concentration at half of the fitted maximal effect.

This assay can be described thus: Quantitative High-Throughput drug screen in 47 multiple myeloma cell lines against the NCATS MIPE library collection: PCM6_Riken cell viability assay (AID 1919870). Further: nearly all actives have a fitted effect of over 30% in size. The following applies: CellTiter-Glo ATP, 48 h; series mostly up to 45.8 µM. In short, it runs like this:
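Plated at 500 cells per well, myeloma lines received MIPE 4.0 compounds by pin tool. Following 48 h culture at 37 °C, CellTiter-Glo luminescence gave viability relative to DMSO and media-only controls.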
As to `c1cnc2cc3c(cc2n1)C1CNCC3C1`, the Potency entry was “inactive”.

In the case of `CC1(C)C(=O)N(CCN2CCC(C(=O)c3ccc(F)cc3)CC2)c2ccccc21`, the Potency entry was “inactive”.

In the case of `O=c1c(O)c(-c2cc(O)c(O)c(O)c2)oc2cc(O)cc(O)c12`, the Potency entry is “inactive”.

`O=C1NC(=O)C(c2ccccc2[N+](=O)[O-])=C1Nc1ccc(O)c(Cl)c1`: the Potency was 18.7 µM (active).

Take `N=C(N)c1ccc2cc(OC(=O)c3ccc(N=C(N)N)cc3)ccc2c1`: the Potency entry was “inactive”.

With `CCN(CCO)CCCC(C)Nc1ccnc2cc(Cl)ccc12` (stereo not drawn), the Potency result was “inactive”.

Regarding `Cc1nc(Nc2ncc(C(=O)Nc3c(C)cccc3Cl)s2)cc(N2CCN(CCO)CC2)n1`, the Potency was 5.26 µM (active).

`Clc1ccc(C(Cn2ccnc2)OCc2ccsc2Cl)c(Cl)c1` (stereo not drawn): the Potency was 16.6 µM (active).

As for `CC(C)Oc1ccc2c(=O)c(-c3ccccc3)coc2c1`, the Potency entry is “inactive”.

In the case of `CCOC(=O)C1=C(O)C(=O)N(Cc2ccccc2)C1`, the Potency result is “inactive”.

`CCC1=C(C)CN(C(=O)NCCc2ccc(S(=O)(=O)NC(=O)NC3CCC(C)CC3)cc2)C1=O` (stereo not drawn): the Potency entry is “inactive”.

On to `COc1cc(C(C)=O)ccc1OCCCN1CCC(c2noc3cc(F)ccc23)CC1`, for which the Potency is 18.7 µM (active).

For `O=C(NOCC1CC1)c1ccc(F)c(F)c1Nc1ccc(I)cc1Cl`, the Potency was 14.8 µM (active).

Take `NC(=O)Cc1cccc(C(=O)c2ccccc2)c1N`: the Potency result was “inactive”.

As to `Cc1cc(=O)c2c(O)c3c(O)cc(=O)c4c3c3c(cc(O)c1c23)C(C)(C)C=4O`, the Potency was 1.87 µM (active).

Regarding `Oc1ccc(OCc2ccccc2)cc1`, the Potency entry is “inactive”.

With `O=C(NCCO[N+](=O)[O-])c1cccnc1`, the Potency result was “inactive”.

Take `CC(=O)O[C@H]1C(=O)[C@@]2(C)C([C@H](OC(=O)c3ccccc3)[C@]3(O)C[C@H](OC(=O)[C@H](O)[C@@H](NC(=O)c4ccccc4)c4ccccc4)C(C)=C1C3(C)C)[C@]1(OC(C)=O)CO[C@@H]1C[C@@H]2O` (stereo partly drawn): the Potency entry is “inactive”.
